Data taken from PubChem BioAssay (NCI).
The panel holds about 83,000 compounds, 20% with a hit somewhere; the sample as a whole holds those more often.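 Plates (96-well) were seeded with cells, treated with compound at one concentration, and incubated for 48 hours before percent growth was determined.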 Activity calls are given as the source filed them. The calls were made as follows: active = growth percent below 10; inactive = the rest. Where a SMILES comes first, the peptide text is derived from it. Bridges are numbered along the chain shown (N, C = ends). [ ]: non-standard residue; d: D form. The star is where a group is joined. ξ: configuration not given here. ξNMePhe(4-NMe2) = CNC(Cc1ccc(N(C)C)cc1)C(=O)O; Picolinoyl(3-OH) = O=C(c1ncccc1O)*; ξPip(4-oxo) = O=C1CCNC(C(=O)O)C1; Phg = N[CH](C(=O)O)c1ccccc1; Abu = CC[CH](N)C(=O)O

These compounds were tested on NCI-H226 lung (assay: NCI-60 one-dose screen, 48 h (100 = growth as untreated, 0 = no growth, -100 = all killed)). Conditions: 10 µM.
For `Cc1cc(N)ccc1-c1ccc(N)cc1C`, the growth was 102% (inactive). With `CCC1NC(=O)C(NC(=O)c2ncccc2O)C(C)OC(=O)C(c2ccccc2)NC(=O)C2CC(=O)CCN2C(=O)C(Cc2ccc(N(C)C)cc2)N(C)C(=O)C2CCCN2C1=O` (stereo not drawn) (tested in a mixture with another compound) ({Picolinoyl(3-OH)}-T[Abu]P[ξNMePhe(4-NMe2)][ξPip(4-oxo)][Phg]; ester 1-C; configuration not given here) the growth was 56.7% (inactive). `COc1ccc2c(NCCCCCCCCNc3c4ccccc4nc4cc(OC)ccc34)c3ccccc3nc2c1` was tested, and the growth was -65.3% (active). In the case of `CC1(O)OC(COc2ccc(Cl)cc2)COC1O` (stereo not drawn), the growth is reported as 102% (inactive). With `CCN(CC)C(=O)/C=C(/C)c1ccccc1` the growth was 97.2% (inactive). In the case of `N=c1c(C(=O)OCc2ccccc2)ncc(CCl)n1O`, the growth is reported as 92.9% (inactive). With `COC(=O)c1[nH]c(=O)c(C#N)c(C(=O)OC)c1C(=O)c1ccccc1` the growth was 97.7% (inactive). In the case of `CCCNC(=O)c1ccc(S(N)(=O)=O)cc1`, the growth is reported as 108% (inactive). With `O=C(c1ccc(O)cc1)c1ccc(O)cc1` the growth was 98.1% (inactive). In the case of `NC(=O)N/N=C\c1ccco1`, the growth is reported as 102% (inactive). For `O=S(=O)(O)CC(O)CN1CCN(CCO)CC1` (stereo not drawn), the growth was 108% (inactive). With `Cc1ccc(C)n1-c1ccsc1C(=O)NNC(=O)C(Cl)Cl` the growth was 93% (inactive). For `O=c1cc(-c2ccccc2)oc2c1ccc1ccccc12`, the growth was 86.3% (inactive). `Oc1ccc(N=Nc2ccc(Br)cc2)c(O)c1` was tested, and the growth was 83.6% (inactive). `O=c1c2ccccc2c(Br)c(Br)c2ccccc12` was tested, and the growth was 74.2% (inactive). With `C/C(=C\c1cc(Cl)ccc1OCC(=O)O)[N+](=O)[O-]` the growth was 108% (inactive). With `COC(=O)/C=C\C(=O)OC` the growth was 114% (inactive). In the case of `O=C(O)c1cc([N+](=O)[O-])ccc1Cl`, the growth is reported as 107% (inactive). For `N#Cc1c(N)sc(=S)c2c1CCCC2`, the growth was 104% (inactive). In the case of `CCOC(=O)c1[nH]c(C)c(C(=O)O)c1C`, the growth is reported as 101% (inactive). `C#C[C@H]1CCCCCC1O` (stereo partly drawn) was tested, and the growth was 96.5% (inactive). `Nc1nc(N)c2cc(S(=O)(=O)c3cccc(C(F)(F)F)c3)ccc2n1` was tested, and the growth was 69.2% (inactive). In the case of `CCN(CC)CCCC(C)Nc1ccnc(/C=C/c2ccc(Cl)cc2)c1` (stereo not drawn), the growth is reported as 62.6% (inactive).
